Experimental data reported in PubChem BioAssay (Tox21).
Values joined by “and” are separate entries in the source; they are usually repeats but may differ in a detail not shown here. Identical values can stand only once. Results filed as inconclusive are left out. Where a structure was tested more than once in an assay, its records may differ in their call. Active and inactive are the calls of the source. Unless noted, calls come from the whole dose curve; as a rule, active = well fitted curve in the direction sought with a large enough effect in the repeat runs; inconclusive = weak or mixed curves; inactive = no such curve, though single readings can be large; an effect the other way counts as inactive or inconclusive.

Tests used:
[1] = biological target: Progesterone receptor (Homo sapiens) (UniProt P06401); experiment: qHTS assay to identify small molecule antagonists of the progesterone receptor (PR) signaling pathway (AID 1346795; active = well fitted inhibition curve with a large enough effect in the signal ratio in the repeat runs, not every such curve was filed as active; the % refers to the signal ratio; note: potency is the fitted concentration of half-maximal effect)
Summary of the method: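 Antagonist mode: compounds tested against 1 nM (final) promegestone stimulation in HEK293T cells expressing PR-UAS-bla reporter, 16 hr at 37C, 5% CO2; beta-lactamase activity detected via B/G FRET substrate after 2 hr at room temperature.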

[2] = qHTS assay to identify small molecule antagonists of the progesterone receptor (PR) signaling pathway - cell viability counter screen (AID 1346798); note: nearly all actives have a fitted effect of over 50% in size; note: potency is the fitted concentration of half-maximal effect
Summary of the method: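 Counter screen for cytotoxicity: viability of PR-UAS-bla HEK293T cells was measured with CellTiter-Glo luminescence following 16 hr compound exposure in the presence of R5020.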

[3] = qHTS assay to identify small molecule agonists of the progesterone receptor (PR) signaling pathway - cell viability counter screen (AID 1346799; calls by dose curve; note: nearly all actives have a fitted effect of over 45% in size; note: potency is the fitted concentration of half-maximal effect)
Summary of the method: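 Cells (PR-UAS-bla HEK293T) are plated at 3,000/well in 2% charcoal-stripped FBS medium, rested 6 hr, dosed and incubated 16 hr at 37C. CellTiter-Glo is then added and luminescence measured after 30 min at room temperature.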

[4] = qHTS assay to identify small molecule antagonists of the TGF-beta/Smad signaling pathway - cell viability counter screen (AID 1346824); note: nearly all actives have a fitted effect of over 50% in size; note: potency is the fitted concentration of half-maximal effect
Summary of the method: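 Cytotoxicity counter-screen run in the same wells as the beta-lactamase Smad reporter read: CellTiter-Glo luminescence after 30 min at room temperature. HEK 293T SBE-bla cells had 5 hr compound exposure at 37 C with TGF-beta1 (0.25 ng/mL stock).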

[5] = biological target: Thyrotropin-releasing hormone receptor (Homo sapiens) (UniProt P34981); experiment: qHTS assay to identify small molecule antagonists of the thyrotropin-releasing hormone receptor (TRHR) signaling pathway (AID 1346877; active = well fitted inhibition curve with a large enough effect in the repeat runs, not every such curve was filed as active; note: potency is the fitted concentration of half-maximal effect)
Summary of the method: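 Following an 18 h incubation at 37 °C and a 2 h calcium dye load, TRHR-HEK293 cells were exposed to compound (5 min, room temperature) and challenged with TRH, 1 nM final.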

[6] = Human pregnane X receptor (PXR) small molecule agonists, qHTS cell viability counter screen (AID 1346977); note: nearly all actives have a fitted effect of over 50% in size; note: potency is the fitted concentration of half-maximal effect
Summary of the method: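 Cytotoxicity counter screen run in the same wells as the PXR luciferase assay, using PXR-Luc HepG2 cells in charcoal-stripped serum medium. Viability: CellTiter-Fluor fluorescence after 24hr compound treatment.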

[7] = qHTS assay to identify small molecule agonists of the TGF-beta/Smad signaling pathway (AID 1346859; active = well fitted activation curve with a large enough effect in the signal ratio in the repeat runs, not every such curve was filed as active; the % refers to the signal ratio; note: series mostly up to about 77 µM)
Summary of the method: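 Reporter line: HEK 293T with stably integrated SBE-controlled beta-lactamase. Compound exposure lasts 5 hr at 37 C and 5% CO2; substrate loading follows for 2 hr at room temperature, with emission read at 460 and 530 nm.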

[8] = biological target: Thyrotropin-releasing hormone receptor (Homo sapiens) (UniProt P34981); experiment: qHTS assay to identify small molecule agonists of the thyrotropin-releasing hormone receptor (TRHR) signaling pathway (AID 1346891; calls by dose curve; note: potency is the fitted concentration of half-maximal effect;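 for activation: HEK293 cells expressing TRHR with calcium dye readout; series mostly up to about 58 µM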)
Summary of the method: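 Cells: TRHR-Hek293, seeded and incubated 18 h. Dye loading: 2 h at 37 °C. Compound added from DMSO stock by pin tool. Read-out: kinetic calcium fluorescence over 3 min.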

[9] = qHTS assay to identify small molecule agonists of the TGF-beta/Smad signaling pathway - cell viability counter screen (AID 1346829); note: nearly all actives have a fitted effect of over 45% in size; note: potency is the fitted concentration of half-maximal effect
Summary of the method: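 SBE-bla HEK 293T cells plated overnight, compound exposure 5 hr at 37 C. Viability read in the same wells by CellTiter-Glo luminescence after 30 min at room temperature, following the beta-lactamase read.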

Measured: Potency

Sequence of Thyrotropin-releasing hormone receptor (Homo sapiens) (P34981 whole entry, looked up): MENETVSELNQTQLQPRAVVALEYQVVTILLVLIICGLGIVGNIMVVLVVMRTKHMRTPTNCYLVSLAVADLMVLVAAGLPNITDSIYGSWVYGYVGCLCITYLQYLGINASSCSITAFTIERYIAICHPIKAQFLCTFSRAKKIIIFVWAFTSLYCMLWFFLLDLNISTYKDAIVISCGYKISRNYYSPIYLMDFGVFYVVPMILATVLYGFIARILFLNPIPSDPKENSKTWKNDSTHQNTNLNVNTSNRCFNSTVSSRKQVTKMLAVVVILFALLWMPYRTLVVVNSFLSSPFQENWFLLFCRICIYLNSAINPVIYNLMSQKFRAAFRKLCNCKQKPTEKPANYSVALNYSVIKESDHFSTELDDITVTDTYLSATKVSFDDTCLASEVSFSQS
Sequence of Progesterone receptor (Homo sapiens) (P06401 whole entry, looked up): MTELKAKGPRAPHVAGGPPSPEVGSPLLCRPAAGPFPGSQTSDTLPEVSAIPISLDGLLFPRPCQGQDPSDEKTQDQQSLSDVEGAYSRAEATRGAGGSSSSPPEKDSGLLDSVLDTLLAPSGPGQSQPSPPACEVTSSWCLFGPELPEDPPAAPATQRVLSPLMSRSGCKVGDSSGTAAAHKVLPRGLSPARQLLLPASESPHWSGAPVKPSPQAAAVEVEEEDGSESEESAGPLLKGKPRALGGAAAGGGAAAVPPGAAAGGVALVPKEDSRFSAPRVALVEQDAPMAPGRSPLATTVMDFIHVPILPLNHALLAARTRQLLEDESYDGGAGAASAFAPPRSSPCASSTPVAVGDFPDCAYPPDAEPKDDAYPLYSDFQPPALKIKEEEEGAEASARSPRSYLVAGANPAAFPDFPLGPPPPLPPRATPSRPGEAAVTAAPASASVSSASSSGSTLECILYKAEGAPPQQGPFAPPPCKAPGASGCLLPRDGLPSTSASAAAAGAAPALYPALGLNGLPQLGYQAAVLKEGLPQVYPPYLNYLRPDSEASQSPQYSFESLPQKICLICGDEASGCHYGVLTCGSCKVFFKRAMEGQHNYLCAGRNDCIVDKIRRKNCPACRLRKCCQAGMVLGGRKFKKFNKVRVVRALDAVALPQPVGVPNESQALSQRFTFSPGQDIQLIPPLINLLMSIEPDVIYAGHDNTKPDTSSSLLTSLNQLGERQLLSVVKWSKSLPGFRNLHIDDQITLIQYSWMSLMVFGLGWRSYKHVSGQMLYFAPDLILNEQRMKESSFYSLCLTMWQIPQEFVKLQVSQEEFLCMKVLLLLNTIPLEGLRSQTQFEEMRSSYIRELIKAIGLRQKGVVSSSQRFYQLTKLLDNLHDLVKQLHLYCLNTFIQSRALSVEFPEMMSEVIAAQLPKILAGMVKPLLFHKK

O=C(Nc1ccc2[nH]ccc2c1)c1cc2cc(F)ccc2n1Cc1cccc(F)c1
active: [1] 12.2 µM | [2] 48.6 µM | [6] 61.1 µM
inactive: [3] | [4] | [5]

Nc1ccc(Cl)cc1C(=O)c1ccccc1
inactive: [2] | [3] | [4] | [7]
active: [1] 17.2 µM

CN(C)S(=O)(=O)N(SC(F)(Cl)Cl)c1ccccc1
inactive: [7] | [8]
active: [1] 48.6 µM | [2] 61.1 µM | [5] 12 µM | [6] 24.3 µM

CC(C)C1CCC(Cc2ccc(Cl)cc2)C1(O)Cn1cncn1 (stereo not drawn)
active: [1] 3.4 µM | [4] 54.4 µM | [6] 48.1 µM
inactive: [8]

CC[C@H](C)[C@H]1O[C@]2(C=C[C@@H]1C)C[C@@H]1C[C@@H](C/C=C(\C)[C@@H](O[C@H]3C[C@H](OC)[C@@H](O[C@H]4C[C@H](OC)[C@@H](O)[C@H](C)O4)[C@H](C)O3)[C@@H](C)/C=C/C=C3\CO[C@@H]4[C@H](O)C(C)=C[C@@H](C(=O)O1)[C@]34O)O2
active: [1] 16.1 µM | [6] 16.1 µM
inactive: [9] | [5] | [8]

CCN(CC)C(=S)[S-].CCN(CC)C(=S)[S-].[Zn+2]
inactive: [7]
active: [1] 1.08 µM | [2] 1.21 µM | [4] 12.2 µM | [9] 38.6 µM | [6] 1.71 µM

N#CCCSCCC#N
not listed: [3]
inactive: all other assays above

CCCCCCCCCCCCCCC(Br)C(=O)O (stereo not drawn)
not listed: [3]
inactive: all other assays above

Oc1ccccc1Br
not listed: [5] | [8]
inactive: all other assays above

Oc1ccc(C(c2ccc(O)cc2)(C(F)(F)F)C(F)(F)F)cc1
active: [1] 13.6 µM
inactive: [4] | [9] | [7] | [8]

O=CC(Br)(Br)Br
inactive: [1] | [2] | [3] | [7]
active: [6] 43.1 µM

CCCCN(CCCC)C(=S)[S-].CCCCN(CCCC)C(=S)[S-].[Zn+2]
active: [1] 12.2 µM | [2] 43.2 µM | [6] 13.7 µM
inactive: [4] | [9] | [7]

C[C@H]1CC[C@@H]2[C@@H](C)[C@H]3[C@H](C[C@H]4[C@@H]5CC=C6CC(O[C@@H]7O[C@H](CO)[C@H](O)[C@H](O[C@@H]8O[C@H](CO)[C@@H](O)[C@H](O)[C@H]8O)[C@H]7O[C@H]7O[C@@H](C)[C@H](O)[C@@H](O)[C@H]7O)CC[C@]6(C)[C@H]5CC[C@]34C)N2C1 (stereo partly drawn)
active: [2] 31.6 µM | [3] 22.4 µM | [4] 12.7 µM | [9] 12.7 µM | [5] 7.82 µM | [8] 8.99 µM | [6] 11.2 µM

CC(=O)[O-].CC(=O)[O-].[Hg+2]
active: [2] 1.37 µM | [3] 3.44 µM | [4] 13.8 µM | [9] 24.5 µM | [6] 6.11 µM

O=c1ssc(Cl)c1Cl
inactive: [2] | [3] | [9] | [7] | [6]

CN(C)C(=S)S
inactive: [4] | [7]
inactive and 13.7 µM (active): [3]
active: [2] 15.7 µM and 17.2 µM | [6] 15.8 µM and 12.1 µM and 15.4 µM

Cc1cc(C(F)(C(F)(F)F)C(F)(F)F)ccc1NC(=O)c1cccc(I)c1C(=O)NC(C)(C)CS(C)(=O)=O
not listed: [1] | [8] | [9]
inactive: all other assays above

CCC[CH2][Sn]([CH2]CCC)([CH2]CCC)[O]C(=O)c1ccccc1
active: [2] 2.17 µM | [3] 2.43 µM | [4] 3.47 µM | [6] 1.22 µM

CCCCCCCCCC[N+](C)(C)CCCCCCCCCC
active: [2] 19.3 µM | [3] 8.63 µM | [4] 43.6 µM | [9] 38.9 µM | [6] 27.3 µM

CCOC(=O)C1(c2ccccc2)CCN(CCC(C#N)(c2ccccc2)c2ccccc2)CC1
not listed: [1]
inactive: all other assays above

N#CSCSC#N
active: [6] 39.8 µM and 53.9 µM
not listed: [1] | [4]
inactive: all other assays above

CCCCCCCCCCCCCC[P+](CCCCCC)(CCCCCC)CCCCCC (tested in a mixture with another compound)
active: [2] 30.6 µM | [3] 27.3 µM | [9] 49 µM | [6] 3.86 µM

Oc1c(Cl)c(Cl)cc(Cl)c1Cl
not listed: [1] | [3] | [6]
inactive: all other assays above

[Cl][Sn]([c]1ccccc1)([c]1ccccc1)[c]1ccccc1
active: [2] 1.3 µM | [3] 1.64 µM | [4] 2.61 µM | [9] 2.61 µM | [6] 1.03 µM

Cc1cc(C(C)(C)c2cc(C)c(O)c(C)c2)cc(C)c1O
active: [2] 41.8 µM | [3] 59.1 µM
inactive: [4]

C[C@@H]1CC[C@@]2(OC1)O[C@H]1[C@@H](O)[C@H]3[C@@H]4CC[C@H]5C[C@@H](O[C@@H]6O[C@H](CO)[C@H](O[C@@H]7O[C@H](CO)[C@@H](O)[C@H](O[C@@H]8OC[C@@H](O)[C@H](O)[C@H]8O)[C@H]7O[C@@H]7O[C@H](CO)[C@@H](O)[C@H](O[C@@H]8O[C@H](CO)[C@@H](O)[C@H](O)[C@H]8O)[C@H]7O)[C@H](O)[C@H]6O)[C@H](O)C[C@]5(C)[C@H]4CC[C@]3(C)[C@H]1[C@@H]2C
active: [2] 16.3 µM | [3] 14.5 µM | [4] 23.2 µM | [5] 0.804 µM | [8] 0.655 µM | [6] 10.3 µM

C=CC(=O)OCC(COC(=O)C=C)(COC(=O)C=C)COC(=O)C=C
inactive: [5] | [8]
active: [2] 17.2 µM | [3] 19.3 µM | [9] 49 µM | [6] 12.2 µM

[Hg+2].[I-].[I-]
active: [2] 6.11 µM | [3] 5.45 µM | [4] 49 µM | [9] 54.9 µM | [6] 48.6 µM

[Cd+2].[Cl-].[Cl-]
active: [2] 4.36 µM and 2.73 µM | [3] 13.8 µM and 6.11 µM | [6] 794 nM and 344 nM
inactive: [9] | [7]

C[C@H]1O[C@@H](O[C@H]2[C@@H](O)C[C@H](O[C@H]3[C@@H](O)C[C@H](O[C@H]4CC[C@@]5(C)[C@H](CC[C@@H]6[C@@H]5CC[C@]5(C)[C@@H](C7=CC(=O)OC7)CC[C@]65O)C4)O[C@@H]3C)O[C@@H]2C)C[C@H](O)[C@@H]1O
inactive: [5] | [8]
active: [2] 38.8 nM and 94.4 nM | [3] 77.4 nM and 237 nM

CC(C)OC(=O)C(O)(c1ccc(Cl)cc1)c1ccc(Cl)cc1
not listed: [1] | [3] | [6]
inactive: all other assays above
